Screens: PubChem, National Center for Advancing Translational Sciences (NCATS)
IL1B secr inh = blocks inflammasome-driven IL-1 beta release. THP-1 LPS/ATP IL-1B secretion, AlphaLISA, 16 h; hits give low values. activity change, % at 57.5 µM. 360,000 compounds, 4.7% hits. AID 743279; in the data active = activity change below about -50%; inconclusive = mostly about -30% to -49%; note: % is set by controls: 0 for no effect and ±100 for the full control effect
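THP-1 cells pretreated 1 hr with compounds (up to 57.5 uM final), then stimulated with LPS (250 ng/mL final) plus ATP (1.25 mM final); secreted IL-1B measured by AlphaLISA after 16 hr, decreased signal indicating inhibition.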
ATXN viability = reduces viability in counter-screen for ATXN expression inhibitors | 400,000 compounds, 0.49% hits | Potency, µM (series often up to 56.7 µM), usual class: cytotoxic | AID 651635 | S2 cells (HEK-293 line with an ATXN2-luciferase reporter) viability, CellTiter-Fluor protease fluorescence, 24 h; note: potency is the fitted concentration of half-maximal effect; nearly all actives have a fitted effect of over 40% in size
TGFb SMAD3 inh = inhibitors of TGF-b signaling; HepG2 CAGA-GFP TGF-b/SMAD3 reporter, GFP fluorescence, 18 h; TGF-beta stimulated, 500 pg/mL final; Potency, µM (doses to about 46.1 µM), for the others: at the highest dose activity, negative = inhibition, usual class: inhibitors; 410,000 compounds, 1.2% hits; AID 588855; note: potency is the fitted concentration of half-maximal effect; % is set by controls: 0 for no effect and ±100 for the full control effect; nearly all actives have a fitted effect of over 65% in size
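Per well, imaged GFP fluorescence of HEPG2 CAGA-GFP cells gives the signal; cells get compound, then TGF-beta (500 pg/mL final), 18 h at 37 degrees C; %Activity versus -TGF-beta and +DMSO controls.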
HepG2 viability = HepG2 cytotoxicity, counter-screen for TGF-b inhibitors | HepG2 CAGA-GFP viability, ATP luminescence, 18 h | Potency, µM (doses to about 46.1 µM), inactives show top-dose activity change, negative = cytotoxicity, actives largely listed as cytotoxic | 410,000 compounds, 0.76% hits; note: potency is the fitted concentration of half-maximal effect
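CellTiter-Glo luminescence gave cytotoxicity after 18 hours at 37 degrees C. The cells were HepG2 CAGA-GFP in 1% FBS DMEM, stimulated with 500 pg/mL TGF-beta after compound addition. %Activity was normalised to no-cell wells (complete cell-killing) and DMSO (no toxicity), and curves were fitted and classified.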
ATXN2 expr inh = inhibitors of ATXN2 expression; HEK-293 ATXN2-luciferase reporter, luminescence, 24 h; AID 1745845; 360,000 compounds, 0.72% hits; Potency, µM (series often up to 57 µM), inactives show at the highest dose activity change, negative = inhibition, hits mostly inhibitors; note: potency is the fitted concentration of half-maximal effect; % is set by controls: 0 for no effect and ±100 for the full control effect; nearly all actives have a fitted effect of over 55% in size
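qHTS (up to 57 uM final) was run with 24 h compound exposure of reporter cells at 37 °C. Each well was multiplexed: SteadyGlo luminescence measured ATXN2-luciferase expression after a fluorogenic Gly-Phe-AFC viability readout (25 uM final).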
The depositor's hits bear a star. Sampled rows, rich in hits. Any-hit rate of the full collection: about 5.7%. Unless noted, calls come from the whole dose curve; as a rule, active = well fitted curve in the direction sought with a large enough effect; inconclusive = small, poorly fitted or top-dose-only effect, or another doubt; inactive = no such curve, though single readings can be large; an effect the other way counts as inactive or inconclusive.

Results for CCOC(=O)c1c(NC(=O)c2nc(S(C)(=O)=O)ncc2Cl)sc(C(C)=O)c1C ?
TGFb SMAD3 inh: inconclusive; HepG2 viability: -11%

Results for C=C1C(=O)C=C[C@]2(C)C[C@@H]3OC(=O)[C@](C)(O)[C@H]3C[C@@H]12 ?
IL1B secr inh: -110*; ATXN viability: inconclusive; TGFb SMAD3 inh: inconclusive; HepG2 viability: -70%; ATXN2 expr inh: 10µM*

Results for COc1ccc(C(=O)Nc2ccccc2C(=O)NCCN2CCOCC2)cc1 ?
IL1B secr inh: inconclusive; ATXN viability: inconclusive; TGFb SMAD3 inh: 13%; HepG2 viability: -22%; ATXN2 expr inh: 4%

What do the screens show for `OC(c1cccc(Cl)c1)c1nc(-c2ccc(F)c(Cl)c2)cs1` (centres undefined)?
IL1B secr inh: 7; ATXN viability: inactive; TGFb SMAD3 inh: inconclusive; HepG2 viability: -59%; ATXN2 expr inh: 7%

Results for O=C(Nc1ccc(Oc2cccnc2)cc1)C1CCN(Cc2cc(Cl)ccc2O)CC1 ?
IL1B secr inh: -4; ATXN viability: inconclusive; TGFb SMAD3 inh: 13µM*; HepG2 viability: -54%

How did CCCC(O)c1nc2ccccc2n1CCCCOc1ccc(OC)cc1 (centres undefined) do in these assays?
ATXN viability: inconclusive; TGFb SMAD3 inh: inconclusive; HepG2 viability: -21%; ATXN2 expr inh: inconclusive

Results for C=CCC[C@@H](Cc1ccc(F)cc1)C(=O)OC[C@@H](Cc1c[nH]c2ccccc12)NC(=O)[C@H](CC=C)CC(=O)N(CCO)Cc1ccccc1 ?
IL1B secr inh: inconclusive; TGFb SMAD3 inh: inconclusive; HepG2 viability: -17%; ATXN2 expr inh: inconclusive

What do the screens show for `Cc1cn(C2CC3OCC(NC(=O)C(NC(=O)OC(C)(C)C)C(C)OCc4ccccc4)C3O2)c(=O)[nH]c1=O` (centres undefined)?
TGFb SMAD3 inh: -23%; HepG2 viability: 4%

What do the screens show for `Cc1cccc(C(=O)OCC(=O)N2CCC(c3ccccc3)=N2)c1O`?
IL1B secr inh: -8; ATXN viability: inactive; TGFb SMAD3 inh: 11%; HepG2 viability: -2%; ATXN2 expr inh: -3%

Results for CC(C)CNC(=O)c1ccc(-c2ccc(F)c(F)c2)c2ccoc12 ?
IL1B secr inh: -66*; ATXN viability: inactive; TGFb SMAD3 inh: -8%; HepG2 viability: -24%; ATXN2 expr inh: 1%

Results for O=C(Nc1ccc(CN2CCOCC2)cc1)c1cc(Br)ccc1Cl ?
IL1B secr inh: -51*; ATXN viability: inactive; TGFb SMAD3 inh: -9%; HepG2 viability: -1%; ATXN2 expr inh: -8%

Results for O=C(NCCCc1nc2ccccc2n1CCOc1ccccc1)C1CCCCC1 ?
TGFb SMAD3 inh: 0%; HepG2 viability: 0%

What do the screens show for `CCOc1ccc(NC(=O)Nc2cccc(C(=O)O)c2)cc1`?
IL1B secr inh: -19; ATXN viability: inactive; TGFb SMAD3 inh: -13%; HepG2 viability: -55%; ATXN2 expr inh: 1µM*

How did O=C(NCC1CC1(Cl)Cl)Nc1ccc(Cl)c(Cl)c1 (centres undefined) do in these assays?
IL1B secr inh: -95*; ATXN viability: inactive; TGFb SMAD3 inh: inconclusive; HepG2 viability: -38%; ATXN2 expr inh: inconclusive

What do the screens show for `CCc1nc(N2CCN(C(=O)c3ccccc3)CC2)c2c3c(sc2n1)CCCC3`?
IL1B secr inh: -78*; ATXN viability: inactive; TGFb SMAD3 inh: inconclusive; HepG2 viability: -25%; ATXN2 expr inh: inconclusive

What do the screens show for `COc1ccc(C(CC(=O)Nc2ccc(C(C)=O)cc2)N2Cc3ccccc3C2=O)cc1` (centres undefined)?
HepG2 viability: 1%

Results for Cc1cc(SCC(=O)Nc2ccc(O)cc2)n2nc(C)c(-c3ccccc3)c2n1 ?
IL1B secr inh: -80*; ATXN viability: inconclusive; TGFb SMAD3 inh: -28%; HepG2 viability: 15%; ATXN2 expr inh: inconclusive

How did O=C(c1ccc(-c2ccccc2)c(F)c1)C1CCCN(C(=O)c2cncs2)C1 (centres undefined) do in these assays?
IL1B secr inh: inconclusive; ATXN viability: inconclusive; TGFb SMAD3 inh: 1%; HepG2 viability: -11%; ATXN2 expr inh: inconclusive

What do the screens show for `CCCCNC(=O)C[C@@H]1C[C@@]2(C(=O)OC)CCCCC=C2N(Cc2ccccc2)C1=O`?
IL1B secr inh: 16; ATXN viability: inactive; ATXN2 expr inh: 5%

What do the screens show for `Cc1ccc(-c2nnn3c2nc(Cl)c2ccccc23)cc1`?
IL1B secr inh: -75*; ATXN viability: inactive; TGFb SMAD3 inh: 1%; HepG2 viability: -8%; ATXN2 expr inh: 39%

What do the screens show for `Fc1ccccc1CNc1nc(-c2cccnc2)nc2ccccc12`?
IL1B secr inh: -97*; ATXN viability: inactive; TGFb SMAD3 inh: inconclusive; HepG2 viability: -18%; ATXN2 expr inh: inconclusive

How did Cc1[nH]c(-c2ccc(F)cc2)cc1C(=O)N1CCN(c2ccc(Cl)cc2)CC1 do in these assays?
IL1B secr inh: -29; ATXN viability: inconclusive; TGFb SMAD3 inh: inconclusive; HepG2 viability: -64%; ATXN2 expr inh: 14µM*

What do the screens show for `CCN(CC)CCN1c2ccccc2Sc2ccc3ccccc3c21`?
IL1B secr inh: -74*; ATXN viability: inactive; TGFb SMAD3 inh: -14%; HepG2 viability: -29%; ATXN2 expr inh: -16%

What do the screens show for `Cc1ncc(CO)c(/C=N/NC(=S)Nc2ccc(F)cc2)c1O`?
IL1B secr inh: 50; ATXN viability: inactive; TGFb SMAD3 inh: -15%; HepG2 viability: -28%; ATXN2 expr inh: inconclusive

Results for CCCCCCCCCNC(=O)[C@H](NC(=O)COc1ccccc1)[C@@H]1NC(C(=O)OC)C(C)(C)S1 (some centres undefined) ?
IL1B secr inh: 6; ATXN viability: inconclusive; TGFb SMAD3 inh: 11µM*; HepG2 viability: -6%; ATXN2 expr inh: 9%

Results for COc1cc(=O)n2c(c1C(=O)N(C)Cc1nccs1)CCN(Cc1ccc(F)c(F)c1)CC2 ?
ATXN viability: inactive

What do the screens show for `CCOC(=O)C1CCCN(S(=O)(=O)CCNC(=O)c2cccc(OC)c2)C1` (centres undefined)?
IL1B secr inh: -68*; ATXN viability: inactive; TGFb SMAD3 inh: -8%; HepG2 viability: -11%; ATXN2 expr inh: 0%

What do the screens show for `COc1ccc(OC)c(C(C(=O)NC2CCCCC2)N(C(=O)c2snc(C(N)=O)c2N)c2ccccc2OC)c1` (centres undefined)?
IL1B secr inh: 12; ATXN viability: inactive; TGFb SMAD3 inh: 10%; HepG2 viability: -21%; ATXN2 expr inh: -10%

How did N/C(=N\OC(=O)Cc1ccc([N+](=O)[O-])cc1)c1cccc(Br)c1 do in these assays?
IL1B secr inh: -82*; ATXN viability: inactive; TGFb SMAD3 inh: 11%; HepG2 viability: -1%; ATXN2 expr inh: -11%

How did N#CC(=C1NC(=O)c2ccccc21)c1nc2ccccc2n1CCO do in these assays?
IL1B secr inh: -74*; ATXN viability: inactive; TGFb SMAD3 inh: inconclusive; HepG2 viability: 7%
